Reference: PubChem BioAssay (Tox21)
Values joined by “and” are separate entries in the source; they are usually repeats but may differ in a detail not shown here. Identical values can stand only once. Where a structure was tested more than once in an assay, its records may differ in their call. Active and inactive are the calls of the source. Where a call stands in place of a potency, no number is given. Unless noted, the call rests on the fitted dose curve; in most records, active means well fitted curve in the direction sought with a large enough effect in the repeat runs; inconclusive means weak or mixed curves; inactive means no such curve, though single readings can be large; an effect the other way counts as inactive or inconclusive.

Experiments:
[1] = qHTS assay to identify small molecule antagonists of the thyroid receptor (TR) signaling pathway (AID 743065); further: nearly all actives have a fitted effect of over 55% in size; further: potency means the concentration at half of the fitted maximal effect
Method in brief: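 GH3.TRE-Luc rat pituitary cells carrying two TR response elements driving luciferase were plated for 4 h, given compound plus 1 nM T3 (final), and incubated 23.5 h at 37 C. ONE-Glo luminescence measured reporter inhibition; CellTiter-Fluor fluorescence tracked cytotoxicity.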

[2] = test system: thyroid hormone receptor (rat, GH3 cells); assay: qHTS assay to identify small molecule agonists of the thyroid receptor (TR) signaling pathway (AID 743066; calls by dose curve)
[3] = biological target: Estrogen receptor (Homo sapiens) (UniProt P03372); assay: qHTS assay to identify small molecule antagonists of the estrogen receptor alpha (ER-alpha) signaling pathway (AID 743069; active means well fitted curve in the direction sought with a large enough effect in the signal ratio in the repeat runs, not every such curve was filed as active; inconclusive means weak or mixed curves, or effect the other way; inactive means no such curve, though single readings can be large or run the other way; the % refers to the signal ratio; further: potency means the concentration at half of the fitted maximal effect)
Chain of Estrogen receptor (Homo sapiens) (P03372 whole entry, looked up): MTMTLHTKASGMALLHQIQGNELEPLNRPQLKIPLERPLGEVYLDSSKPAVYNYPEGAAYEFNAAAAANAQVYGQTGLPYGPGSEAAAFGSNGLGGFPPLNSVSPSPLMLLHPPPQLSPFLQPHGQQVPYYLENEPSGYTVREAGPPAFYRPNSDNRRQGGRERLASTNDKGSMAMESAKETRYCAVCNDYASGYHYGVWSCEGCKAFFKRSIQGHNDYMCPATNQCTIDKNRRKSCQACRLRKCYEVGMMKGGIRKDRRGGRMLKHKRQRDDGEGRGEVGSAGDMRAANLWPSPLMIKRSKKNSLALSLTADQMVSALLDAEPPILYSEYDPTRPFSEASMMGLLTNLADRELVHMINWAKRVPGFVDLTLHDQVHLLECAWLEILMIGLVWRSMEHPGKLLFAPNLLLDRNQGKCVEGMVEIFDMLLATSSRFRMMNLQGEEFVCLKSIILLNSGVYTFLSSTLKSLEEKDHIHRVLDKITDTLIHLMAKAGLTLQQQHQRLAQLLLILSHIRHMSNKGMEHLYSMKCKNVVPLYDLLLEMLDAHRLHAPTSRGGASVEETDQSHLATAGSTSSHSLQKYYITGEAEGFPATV
Method in brief: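 Estradiol-stimulated ER-alpha-UAS-bla HEK293 cells, 18 hr compound exposure at 37C. LiveBLAzer B/G substrate, 2 hr RT, fluorescence read.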

[4] = qHTS assay to identify small molecule antagonists of the estrogen receptor alpha (ER-alpha) signaling pathway - cell viability counter screen (AID 743074; calls by dose curve;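 further: HEK293 cells carrying ER-alpha-UAS-bla reporter stimulated with 17beta-estradiol; nearly all actives have a fitted effect of over 45% in size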)
[5] = biological target: Estrogen receptor (Homo sapiens) (UniProt P03372); assay: qHTS assay to identify small molecule agonists of the estrogen receptor alpha (ER-alpha) signaling pathway (AID 743075; calls by dose curve;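 further: HEK293 GripTite cells with ER-alpha and UAS-driven beta-lactamase reporter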; further: potency means the concentration at half of the fitted maximal effect)
[6] = biological target: Estrogen receptor (Homo sapiens) (UniProt P03372); assay: qHTS assay to identify small molecule agonists of the estrogen receptor alpha (ER-alpha) signaling pathway using the BG1 cell line (AID 743079); further: nearly all actives have a fitted effect of over 20% in size; further: potency means the concentration at half of the fitted maximal effect
[7] = qHTS assay to identify small molecule antagonists of the estrogen receptor alpha (ER-alpha) signaling pathway using the BG1 cell line (AID 743080; calls by dose curve;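 further: BG1 cells stimulated with 17beta-estradiol alongside compound; series mostly up to about 70 µM; nearly all actives have a fitted effect of over 25% in size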)
Method in brief: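 Seeding, 24 h rest, compound transfer from DMSO, 17beta-estradiol addition, 21.5 h incubation, CellTiter-Fluor (30 min, 37 C), then ONE-Glo (30 min, room temperature): this sequence was run on BG1-Luc-4E2 reporter cells.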

[8] = qHTS assay to identify small molecule antagonists of the estrogen receptor alpha (ER-alpha) signaling pathway using the BG1 cell line - cell viability counter screen (AID 743081);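 further: compound given together with 17beta-estradiol as the ER stimulus; series mostly up to about 70 µM; nearly all actives have a fitted effect of over 45% in size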
Aromatase (Homo sapiens) = Aromatase (Homo sapiens) (UniProt P11511); assay: qHTS assay to identify aromatase inhibitors (AID 743083); further: series mostly up to about 70 µM; nearly all actives have a fitted effect of over 55% in size
Chain of Aromatase (Homo sapiens) (P11511 whole entry, looked up): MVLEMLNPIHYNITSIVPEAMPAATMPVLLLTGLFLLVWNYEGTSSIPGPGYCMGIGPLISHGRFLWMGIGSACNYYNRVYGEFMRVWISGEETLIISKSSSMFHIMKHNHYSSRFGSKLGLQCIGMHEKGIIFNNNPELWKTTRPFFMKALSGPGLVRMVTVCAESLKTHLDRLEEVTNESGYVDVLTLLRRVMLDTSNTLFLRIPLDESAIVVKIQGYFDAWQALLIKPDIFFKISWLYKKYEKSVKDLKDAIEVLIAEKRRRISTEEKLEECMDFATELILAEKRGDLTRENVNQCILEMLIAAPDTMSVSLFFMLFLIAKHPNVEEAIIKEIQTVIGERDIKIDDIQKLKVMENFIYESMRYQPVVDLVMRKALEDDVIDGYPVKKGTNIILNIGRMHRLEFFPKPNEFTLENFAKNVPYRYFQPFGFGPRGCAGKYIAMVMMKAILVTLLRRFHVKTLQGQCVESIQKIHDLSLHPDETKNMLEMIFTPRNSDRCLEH

[9] = qHTS assay to identify aromatase inhibitors - cell viability counter screen (AID 743084);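 further: cells stimulated with testosterone during compound exposure; nearly all actives have a fitted effect of over 55% in size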
[10] = biological target: Aryl hydrocarbon receptor (Homo sapiens) (UniProt P35869); assay: qHTS assay to identify small molecule that activate the aryl hydrocarbon receptor (AhR) signaling pathway (AID 743085); further: nearly all actives have a fitted effect of over 15% in size; further: potency means the concentration at half of the fitted maximal effect;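 on activation: HG2L7.5c1 human HepG2 liver cells with stably integrated DRE-driven firefly reporter; series mostly up to about 70 µM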
Chain of Aryl hydrocarbon receptor (Homo sapiens) (P35869 whole entry, looked up): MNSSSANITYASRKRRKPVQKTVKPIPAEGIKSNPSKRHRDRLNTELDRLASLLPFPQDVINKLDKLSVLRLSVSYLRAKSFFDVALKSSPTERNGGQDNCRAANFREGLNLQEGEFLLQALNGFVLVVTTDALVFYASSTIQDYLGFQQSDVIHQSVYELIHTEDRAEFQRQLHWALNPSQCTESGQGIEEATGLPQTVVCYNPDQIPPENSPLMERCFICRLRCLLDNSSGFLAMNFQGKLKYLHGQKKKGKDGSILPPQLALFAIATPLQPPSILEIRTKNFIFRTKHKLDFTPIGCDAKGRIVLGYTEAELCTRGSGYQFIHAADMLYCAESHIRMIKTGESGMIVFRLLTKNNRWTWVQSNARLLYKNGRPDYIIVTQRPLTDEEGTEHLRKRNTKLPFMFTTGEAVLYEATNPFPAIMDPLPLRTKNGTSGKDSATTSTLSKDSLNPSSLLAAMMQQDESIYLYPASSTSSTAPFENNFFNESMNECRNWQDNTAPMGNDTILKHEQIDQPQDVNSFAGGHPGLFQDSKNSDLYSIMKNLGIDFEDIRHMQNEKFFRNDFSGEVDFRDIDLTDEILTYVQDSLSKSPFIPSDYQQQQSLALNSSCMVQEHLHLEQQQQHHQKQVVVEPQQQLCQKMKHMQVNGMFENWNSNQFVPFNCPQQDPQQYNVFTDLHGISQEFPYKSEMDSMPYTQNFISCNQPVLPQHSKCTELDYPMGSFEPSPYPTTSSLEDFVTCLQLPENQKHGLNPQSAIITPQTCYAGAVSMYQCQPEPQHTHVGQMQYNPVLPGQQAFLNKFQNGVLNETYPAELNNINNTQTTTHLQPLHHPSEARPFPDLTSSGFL
Method in brief: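 Luminescence (ONE-Glo) from a dioxin-responsive-element luciferase reporter in HG2L7.5c1 HepG2 cells after 24 hr compound exposure at 37C; viability measured by CellTiter-Fluor fluorescence beforehand.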

[11] = qHTS assay to identify small molecule that activate the aryl hydrocarbon receptor (AhR) signaling pathway - cell viability counter screen (AID 743086);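 further: HepG2 liver cells carrying the AhR DRE luciferase reporter; series mostly up to about 70 µM; nearly all actives have a fitted effect of over 45% in size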
Method in brief: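 HepG2-AhR-luc (HG2L7.5c1) cells, 4000/well, were preincubated 5 h at 37C, exposed to compound in qHTS format for 24 hr at 37C, then given CellTiter-Fluor for 30 min; viability was read as fluorescence in the reporter wells.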

[12] = biological target: Peroxisome proliferator-activated receptor gamma (Homo sapiens) (UniProt P37231); assay: qHTS assay to identify small molecule agonists of the peroxisome proliferator-activated receptor gamma (PPARg) signaling pathway (AID 743094; active means well fitted activation curve with a large enough effect in the signal ratio in the repeat runs, not every such curve was filed as active; inconclusive means weak or mixed curves, or effect the other way; inactive means no such curve, though single readings can be large or run the other way; the % refers to the signal ratio)
Chain of Peroxisome proliferator-activated receptor gamma (Homo sapiens) (P37231 whole entry, looked up): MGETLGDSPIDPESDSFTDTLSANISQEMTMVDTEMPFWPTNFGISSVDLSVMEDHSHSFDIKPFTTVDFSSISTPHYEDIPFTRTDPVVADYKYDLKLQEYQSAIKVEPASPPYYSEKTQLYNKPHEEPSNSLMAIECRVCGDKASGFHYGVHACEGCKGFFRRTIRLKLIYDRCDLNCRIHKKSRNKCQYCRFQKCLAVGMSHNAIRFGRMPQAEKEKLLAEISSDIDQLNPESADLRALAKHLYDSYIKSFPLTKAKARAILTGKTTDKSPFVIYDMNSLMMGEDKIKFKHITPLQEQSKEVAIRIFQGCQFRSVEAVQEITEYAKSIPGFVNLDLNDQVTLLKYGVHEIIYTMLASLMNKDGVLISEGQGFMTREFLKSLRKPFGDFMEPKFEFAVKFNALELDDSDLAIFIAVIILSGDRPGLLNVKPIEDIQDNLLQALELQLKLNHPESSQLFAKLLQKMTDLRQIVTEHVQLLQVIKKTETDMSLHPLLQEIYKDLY
Method in brief: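 Quantitative HTS agonist mode: stable HEK293H line with UAS-beta-lactamase reporter under PPARg control, 17 h compound exposure at 37C, fluorescence after 1 h FRET substrate loading at room temperature.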

[13] = biological target: Peroxisome proliferator-activated receptor gamma (Homo sapiens) (UniProt P37231); assay: qHTS assay to identify small molecule antagonists of the peroxisome proliferator-activated receptor gamma (PPARg) signaling pathway (AID 743191; calls by dose curve; further: series mostly up to about 63 µM; nearly all actives have a fitted effect of over 30% in size)
Method in brief: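 GeneBLAzer PPARg UAS-bla HEK293H cells carrying a UAS-driven beta-lactamase reporter were plated at 3000 cells/well, preincubated 5 h at 37C, then given compound for 17 h at 37C; LiveBLAzer B/G FRET substrate was read after 1 h at room temperature.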

[14] = qHTS assay to identify small molecule antagonists of the peroxisome proliferator-activated receptor gamma (PPARg) signaling pathway - cell viability counter screen (AID 743194); further: nearly all actives have a fitted effect of over 55% in size
Method in brief: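 PPARg-UAS-bla HEK293H cells were plated, rested 5 h at 37 C, then treated with compounds plus rosiglitazone (50 nM final) for 17 h at 37 C; viability was then read by CellTiter-Glo luminescence after 30 min at room temperature.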

[15] = qHTS assay for small molecule agonists of the antioxidant response element (ARE) signaling pathway (AID 743202; active means well fitted activation curve with a large enough effect in the signal ratio in the repeat runs, not every such curve was filed as active; inconclusive means weak or mixed curves, or effect the other way; inactive means no such curve, though single readings can be large or run the other way; the % refers to the signal ratio)
Method in brief: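 Compounds delivered in DMSO to ARE-bla HepG2 cells (2,000 cells/well, pre-incubated 5 h) and left 16 h at 37 C. LiveBLAzer B/G FRET substrate then added for 2 h at RT before fluorescence reading.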

[16] = qHTS assay for small molecule agonists of the antioxidant response element (ARE) signaling pathway - cell viability counter screen (AID 743203; calls by dose curve; further: nearly all actives have a fitted effect of over 55% in size)
Method in brief: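 Seeded at 2,000 cells/well, ARE-bla HepG2 cells were incubated 5 hrs before compound addition. After 16 hrs of treatment at 37C with 5% CO2, CellTiter-Glo reagent was added and luminescence read 30 min later.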

[17] = qHTS assay for small molecule activators of the heat shock response signaling pathway - cell viability counter screen (AID 743209); further: nearly all actives have a fitted effect of over 50% in size
Method in brief: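 First, HSE-bla HeLa cells were seeded at 1500 cells/well and kept overnight at 37 C. Next, compounds were pinned in and incubated 5 h. After the FRET substrate step, CellTiter-Glo was added and luminescence read 30 min later.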

[18] = qHTS assay for small molecule activators of the heat shock response signaling pathway (AID 743210; active means well fitted activation curve with a large enough effect in the signal ratio in the repeat runs, with a control signal flat, not every such curve was filed as active; inconclusive means weak or mixed curves; the % refers to the signal ratio;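 further: HeLa cells with beta-lactamase reporter driven by heat shock elements; series mostly up to about 63 µM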)
Method in brief: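 Reporter gene assay: HeLa cells stably bearing an HSE-bla construct, compound treatment 5 h at 37 C, LiveBLAzer substrate 2.5 h at RT, fluorescence intensity.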

[19] = qHTS assay to identify small molecule agonists of the peroxisome proliferator-activated receptor delta (PPARd) signaling pathway - cell viability counter screen (AID 743211); further: nearly all actives have a fitted effect of over 55% in size
Method in brief: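 Viability was measured as CellTiter-Glo luminescence (30 min, room temperature) in the same wells as the beta-lactamase readout. GeneBLAzer PPARd UAS-bla HEK293H cells received compound after 5 h plating and were incubated 17 h at 37 C.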

SMILES	Potency [1]	outcome [2]	Potency [3]	outcome [4]	Potency [5]	Potency [6]	outcome [7]	Potency [8]	Potency (Aromatase (Homo sapiens))	Potency [9]	Potency [10]	Potency [11]	outcome [12]	outcome [13]	outcome [14]	Potency [15]	Potency [16]	outcome [17]	outcome [18]	outcome [19]
CNC(=S)N(C)C	inactive	inactive	inactive	inactive	inactive	inactive	inactive	inactive	inactive	inactive	inactive	inactive	inactive	inactive	inactive	inactive	inactive	inactive	inactive	inactive
CC1(C)CC(N)CC(C)(CN)C1 (centres undefined)	inactive	inactive	inactive	inactive	inactive	inactive	inactive	inactive	inactive	inactive	–	inactive	inactive	inactive	inactive	inactive	inactive	inactive	inactive	inactive
CC(=O)OCc1ccccc1	inactive	inactive	inactive	inactive	inactive	inactive	inactive	inactive	inactive	inactive	–	inactive	inactive	inactive	inactive	inactive	inactive	inactive	inactive	inactive
Brc1ccc(Br)c(Br)c1	inactive	inactive	inactive	inactive	inactive	inactive	inactive	inactive	inactive	inactive	inactive	inactive	inactive	inactive	inactive	inactive	inactive	inactive	inactive	inactive
CCCCCCCC=O	inactive	inactive	inactive	inactive	inactive	inactive	inactive	inactive	inactive	inactive	inactive	inactive	inactive	–	inactive	inactive	inactive	inactive	–	inactive
CC1(C)NC(=O)NC1=O	inactive	inactive	inactive	inactive	inactive	inactive	inactive	inactive	inactive	inactive	inactive	inactive	inactive	inactive	inactive	inactive	inactive	inactive	inactive	inactive
CSc1ccc(Cl)cc1	inactive	inactive	inactive	inactive	inactive	inactive	inactive	inactive	inactive	inactive	inactive	inactive	inactive	inactive	inactive	inactive	inactive	inactive	–	inactive
CC(C)=CCl	inactive	inactive	inactive	–	49.6 µM [inconclusive] (active) and inactive	17.4 µM (active) and inactive	inactive	inactive	inactive	inactive	inactive	inactive	–	–	inactive	inactive	inactive	inactive	–	inactive
NCCN1CCNCC1	inactive	inactive	inactive	–	inactive	inactive	inactive	inactive	inactive	inactive	–	inactive	inactive	inactive	inactive	inactive	inactive	inactive	–	inactive
CCCCCC(=O)O	inactive	inactive	inactive	inactive	inactive	inactive	inactive	inactive	inactive	inactive	–	inactive	inactive	–	inactive	inactive	inactive	inactive	–	inactive
NCCNCCN	inactive	inactive	–	inactive	–	–	–	inactive	inactive	inactive	inactive	inactive	inactive	inactive	inactive	inactive	inactive	inactive	inactive	inactive
CCOCCOCCOCCO	inactive	inactive	–	inactive	–	–	–	inactive	inactive	inactive	inactive	inactive	inactive	inactive	inactive	inactive	inactive	inactive	inactive	inactive
O=C(O)Cn1c(=O)n(Cc2ccc(Br)cc2F)c(=O)c2ccc(Cl)cc21	inactive	inactive	inactive	inactive	inactive	inactive	inactive	–	inactive	–	inactive	–	–	–	inactive	inactive	inactive	inactive	inactive	inactive
CCCCOC(=O)c1ccc(N)cc1	21.1 µM (active) and 21.4 µM (active)	inactive	24.2 µM [inconclusive] (active)	inactive	inactive	23.7 µM (active) and 33.9 µM (active)	–	inactive	inactive	inactive	23.7 µM (active)	inactive	–	–	inactive	–	inactive	inactive	–	inactive
C=CC[N+](C)(C)CC=C	inactive	inactive	–	inactive	–	–	–	inactive	inactive	inactive	inactive	inactive	inactive	inactive	inactive	inactive	inactive	inactive	–	inactive
O=c1[nH]cnc2[nH]ncc12	inactive	inactive	inactive	inactive	inactive	inactive	inactive	inactive	inactive	inactive	–	inactive	inactive	inactive	inactive	inactive	inactive	inactive	–	inactive
CNC(=O)Oc1ccc2c(c1)[C@]1(C)CCN(C)[C@@H]1N2C	inactive	inactive	inactive	inactive	inactive	inactive	inactive	inactive	inactive	inactive	–	inactive	inactive	inactive	inactive	inactive	inactive	inactive	–	inactive

SMILES	Potency [1]	outcome [2]	Potency [3]	outcome [4]	Potency [5]	Potency [6]	outcome [7]	Potency [8]	Potency (Aromatase (Homo sapiens))	Potency [9]	Potency [10]	Potency [11]	outcome [12]	outcome [13]	outcome [14]	Potency [15]	Potency [16]	outcome [17]	outcome [18]	outcome [19]
c1ccc2c(c1)Cc1ccccc1-2	inactive	inactive	inactive	inactive	inactive	inactive	inactive	inactive	inactive	inactive	–	inactive	inactive	inactive	inactive	inactive	inactive	inactive	–	inactive
C[C@]12CC[C@@H]3c4ccc(O)cc4CC[C@H]3[C@@H]1C[C@@H](O)[C@@H]2O	inactive	inactive	–	inactive	–	–	–	inactive	inactive	inactive	inactive	inactive	inactive	inactive	inactive	inactive	inactive	inactive	inactive	inactive
CCNc1ccccc1	inactive	inactive	–	inactive	–	–	–	inactive	inactive	inactive	inactive	inactive	inactive	inactive	inactive	inactive	inactive	inactive	inactive	inactive
COC(=O)c1cccnc1	inactive	inactive	–	inactive	–	–	–	inactive	inactive	inactive	inactive	inactive	inactive	inactive	inactive	inactive	inactive	inactive	inactive	inactive
CC(C)(Oc1ccc(CCNC(=O)c2ccc(Cl)cc2)cc1)C(=O)O	inactive	inactive	inactive	inactive	inactive	inactive	inactive	inactive	inactive	inactive	–	inactive	–	inactive	inactive	inactive	inactive	inactive	–	inactive
Nc1ccc(Cl)c(N)c1	inactive	inactive	–	inactive	inactive	inactive	inactive	inactive	inactive	inactive	–	inactive	–	–	inactive	–	inactive	inactive	inactive	inactive
Cc1ccc([N+](=O)[O-])cc1S(=O)(=O)O	inactive	inactive	inactive	inactive	inactive	inactive	inactive	inactive	inactive	inactive	–	inactive	inactive	inactive	inactive	inactive	inactive	inactive	–	inactive
COCCOC(=O)c1ccccc1C(=O)OCCOC	inactive	inactive	–	inactive	–	–	–	inactive	inactive	inactive	inactive	inactive	inactive	inactive	inactive	inactive	inactive	inactive	inactive	inactive
CCCCC(C=O)CC (centres undefined)	inactive	inactive	inactive	inactive	inactive	inactive	inactive	inactive	inactive	inactive	–	inactive	inactive	inactive	inactive	inactive	inactive	inactive	–	inactive
CC(=O)c1ccc(O)cc1	inactive	inactive	–	inactive	inactive	inactive	inactive	inactive	inactive	inactive	–	inactive	inactive	inactive	inactive	inactive	inactive	inactive	–	inactive
O=C(O)CCCCCCCCC(=O)O	inactive	inactive	–	inactive	–	–	–	inactive	inactive	inactive	inactive	inactive	inactive	inactive	inactive	inactive	inactive	inactive	–	inactive
CC1(C)S[C@@H]2[C@H](NC(=O)COc3ccccc3)C(=O)N2[C@H]1C(=O)O	inactive	inactive	inactive	inactive	inactive	inactive	inactive	inactive	inactive	inactive	–	inactive	inactive	inactive	inactive	inactive	inactive	inactive	–	inactive
OC1C(O)C(O)C(O)C(O)C1O (centres undefined)	inactive	inactive	inactive	inactive	inactive	inactive	inactive	inactive	inactive	inactive	–	inactive	inactive	inactive	inactive	inactive	inactive	inactive	–	inactive
CC(C)(C)c1cc(Cc2cc(C(C)(C)C)c(O)c(C(C)(C)C)c2)cc(C(C)(C)C)c1O	inactive	inactive	inactive	inactive	inactive	inactive	inactive	inactive	inactive	inactive	–	inactive	inactive	inactive	inactive	inactive	inactive	inactive	–	inactive
C[Si]1(C)O[Si](C)(C)O[Si](C)(C)O[Si](C)(C)O1	inactive	inactive	inactive	inactive	inactive	inactive	inactive	inactive	inactive	inactive	–	inactive	inactive	–	inactive	inactive	inactive	inactive	–	inactive
O=C(O)c1cc2ccccc2cc1O	inactive	inactive	inactive	inactive	inactive and 49 µM [activator] (active)	54.1 µM (active) and 48.6 µM (active)	inactive	inactive	inactive	inactive	–	inactive	inactive	inactive	inactive	inactive	inactive	inactive	–	inactive
